Results published in PubChem BioAssay AID1700 (The Scripps Research Institute Molecular Screening Center, 2009).
About 670 (0.23%) of roughly 290,000 compounds were called active. The sample holds actives, similar compounds and a random draw of the others, so the mix is not that of the screen.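 The calls were made as follows: active = inhibition above a per-plate limit of that plate's mean compound inhibition plus 3 SD (cut at about 60% in these data); inactive = the rest.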

Assay: KLF5 expression inhibitors, primary screen, DLD-1 cells, luminescence (AID 1700);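 also: 0% = DMSO wells and 100% = LY294002 at 200 µM; higher means less KLF5 promoter-driven luciferase light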
Conditions: DLD-1 KLF5 promoter-luciferase reporter, at 5 µM, stronger effect = higher value

inhibition, inactive:
Cc1cccc(C(=O)NCCCN(C)CCCNC(=O)c2cccc(C)c2)c1 -59.8%
CCOc1ccc(Cn2nnc(C(=O)NCc3ccccc3)c2N)cc1 -14.8%
O=C(NCCc1ccccc1)C(=O)NCC1OCCN1S(=O)(=O)c1cccs1 (stereo not drawn) -36.9%
Cc1ccc(CNC(=O)CCNS(=O)(=O)c2ccc(Br)s2)cc1 -6.34%
CCOc1ccc(S(=O)(=O)Nc2ccc(OC)nc2)cc1 -32.8%
COc1cc2c(cc1OC)CN(C(=O)c1ccc(S(=O)(=O)N3CCCCCC3)cc1)CC2 -28.3%
Cc1ccc(C(=O)N2CC(=O)Nc3ccc(F)cc3C2c2ccc(F)cc2)cc1 (stereo not drawn) -4.39%
CCC(=O)Nc1ccc2nn(-c3ccc(F)cc3)nc2c1 -97%
CC(NC(=O)c1cc2cc(Cl)ccc2oc1=N)c1ccccc1 (stereo not drawn) -15.5%
CCOc1cc(/C=C2\C(=N)N3N=C(C)SC3=NC2=O)ccc1OCCOc1ccccc1 -24.1%
CCNC(=O)CCc1nc(-c2ccc(C)cc2)no1 -43.2%
COc1cc(/C=N/NC(=O)c2ccc(N3CCCC3=O)cc2)ccc1O -6.57%
O=C(CSc1ccc(-c2ccccn2)nn1)Nc1ccccc1 -2%
CC(C)C(C)NC(=O)COc1nc2ccccc2nc1N(C)C1CCCCC1 (stereo not drawn) -6.02%
O=C(CSc1nc(C2CC2)nc2ccccc12)Nc1cccc(O)c1 -13.5%
Cc1ccc(CNC(=O)C2CCN(S(=O)(=O)c3ccc4nc5c(c(C(=O)O)c4c3)CC(C)CC5)CC2)cc1 (stereo not drawn) -5.44%
COc1ccc2[nH]cc(/C=C(/C#N)S(=O)(=O)c3ccccc3)c2c1 -24.4%
CCn1c(=S)sc2c(=O)n(CC(=O)Nc3cccc(Br)c3)c(C)nc21 -3.48%
Cc1nn2c(c1-c1ccccc1)N=C(c1ccco1)CC2c1ccccc1 (stereo not drawn) -26.4%
Cc1ccccc1N1CCN(S(=O)(=O)c2ccc3ccccc3c2)CC1 -6.9%
CC/C(=N\NC(=O)c1c(C)nc2ccccn12)c1ccc(Cl)cc1 -19.6%
Cc1cccc(CN2CCC(n3nccc3NC(=O)c3ccccc3C)CC2)n1 -34.2%
c1ccc(-n2nc3ccccc3n2)cc1 -2.18%
Cc1cc(Oc2ccc(Cl)cc2)nc(SCC(=O)c2ccccc2)n1 -18.8%
COc1ccc(NC(=O)C(C)N2c3cccc4cccc(c34)S2(=O)=O)c(OC)c1 (stereo not drawn) -5.03%
COc1ccc2[nH]cc(CCN3C(=O)c4ccc(C(=O)O)cc4C3=O)c2c1 -177%
Cc1ccc(S(=O)(=O)N(C)CC(=O)NCCc2c[nH]c3ccccc23)cc1 -25.4%
COc1ccc(C(C)NC(=S)NC2CCCCC2)cc1OC (stereo not drawn) -29.8%
COc1ccc(C(=O)Nc2ccc(NC(=O)C(C)C)nc2)cc1 -35%
COc1ccc(NC(=O)CCNC(=O)Cn2cnc3sc4c(c3c2=O)CCCC4)cc1OC -21.6%
Cc1ccc(NC(=S)NCc2ccccc2Cl)c(C)c1 -3.59%
Cc1ccc2nc(-c3ccc(Br)cc3)cn2c1 48.8%
C=CCn1c(=O)c(C(=O)NCc2ccc3c(c2)OCO3)c(O)c2ccccc21 -23.1%
COC(=O)CNC(=O)c1ccccc1F -16.9%
CSc1ccc(/C=N\NC(=O)COc2ccc(Cl)cc2Br)cc1 -9.23%
COc1ccc(NCCc2ccccn2)cc1 -36.1%
CCN1C(=O)/C(=C2/Sc3ccc(OC)cc3N2C)SC1=Nc1ccc(C)cc1 -15.8%
Cc1ccc(OCCCC(=O)Nc2ccc(S(=O)(=O)Nc3cc(C)nc(C)n3)cc2)cc1 0.85%
O=C(c1cc(-c2ccc(Cl)cc2)on1)N1CCN(c2ccccc2)CC1 -69.1%
COc1cc(/C=C(\C#N)c2nc3ccccc3[nH]2)ccc1O -74.6%
CN(NC(=O)c1ccccc1)c1nc2ccccc2nc1C(F)(F)F -18.5%
Cc1ccc(CNS(=O)(=O)c2ccc3c(c2)N(C)CCO3)cc1 -12.4%
CCN(CC)N=Nc1cccc(NC(C)=O)c1 -51.2%
Cc1ccc(OC(=O)c2cncc(Br)c2)c(C)c1 -28.5%
COc1ccc(NC(=O)c2cc(-c3ccc(C)cc3)on2)cc1 -28.2%
CS(=O)(=O)c1ccc2nnn(OCC(=O)Nc3cccc(C#N)c3)c2c1 -3.59%
CN1CCN(C(=O)CCc2nc(-c3ccc(Cl)cc3)no2)CC1 -29.1%
COc1ccc(N=Cc2c(O)[nH]c3ccccc23)cc1OC -9.79%
COc1cc(/C=N/Nc2nn3cnnc3c3ccccc23)cc(OC)c1OC -22.6%
Nc1nc(SCC(=O)Nc2cc(C(F)(F)F)ccc2Cl)[nH]c(=O)c1NC(=O)c1ccco1 -9.6%
CCCCCCn1c(CN2CCCCC2)nc2c1c(=O)n(C)c(=O)n2C 0.95%
NC(=O)CN1CCCC1c1ccc2c(c1)OCCO2 (stereo not drawn) -21.8%
COc1ccc(C(C)NC(=O)C23CC4CC(CC(C4)C2)C3)cc1 (stereo not drawn) 13.8%
Cn1cc(S(=O)(=O)Nc2ccc(Cl)cc2Cl)c(=O)n(C)c1=O -22.9%
CC(C)Oc1ccc(/C=N/NC(=O)c2nnn(-c3nonc3N)c2CN(C)C2CCCCC2)cc1 -15.7%
CCc1ccccc1S(=O)(=O)Cc1ccc(C(=O)NCCc2ccccc2)o1 -41.4%
COc1ccc(-c2cc(=O)oc3cc(OCC(=O)N(C)C4CCS(=O)(=O)C4)ccc23)cc1 (stereo not drawn) -4.99%
CCc1ccc(/C=N/NC(=O)c2nnn(-c3nonc3N)c2CN2CCc3ccccc32)cc1 9.12%
O=C(N[C@@H](Cc1ccccc1)C(=O)OCc1ccccc1)c1nc[nH]c1C(=O)N[C@@H](Cc1ccccc1)C(=O)OCc1ccccc1 -14.8%
Cc1ccc(C2CC(=O)NC(SCC(=O)OCc3ccccc3)=C2C#N)o1 (stereo not drawn) 6.45%
O=C(N/C(=C\c1ccc(O)cc1)C(=O)N1CCCCC1)c1ccccc1 -7.29%
CCN1C(=NCCc2cccnc2)N[C@@H](c2ccccc2)C(C(=O)OC)=C1C -22%
COc1ccccc1N1CCC(N2CCN(CC(C)(C)C)C(CCO)C2)CC1 (stereo not drawn) -23.1%
COc1cccc(N(CC(=O)NC2CCCCCC2)S(=O)(=O)c2ccccc2)c1 -3.24%
CCOC(=O)C(C)Sc1nc2ccccc2c(=O)n1CC1CCCCC1 (stereo not drawn) -3.75%
COc1cccc(-c2nc(CS(=O)CC(=O)NCc3ccc(F)cc3)c(C)o2)c1 (stereo not drawn) -11.1%
Cc1ccc(-c2csc(NC3OC(=O)c4ccccc43)n2)cc1 (stereo not drawn) 9.97%

inhibition, active:
COc1cc(N=Cc2c(O)[nH]c3ccccc23)cc(OC)c1OC 66.8%
Cc1ccc(/C=N/NC(=O)COc2ccccc2-c2ccccc2)cc1 77.9%
CCNC(=O)CCc1nc(-c2ccc(C(C)(C)C)cc2)no1 61.9%
Nc1ccc2nn(-c3ccc(Cl)cc3)nc2c1 97.7%
Cc1ccc(NC(=S)Nc2ncccc2C)c(C)c1 79.6%
COc1ccc(/C=C(\C#N)c2c[nH]c3ccccc23)cc1 62.4%
CC(=O)c1ccc(Oc2cc(C)nc(-n3nc(C)cc3C)n2)cc1 61.9%
C[C@@H]1C[C@@H]2O[C@H]2/C=C\C=C\C(=O)Cc2c(Cl)c(O)cc(O)c2C(=O)O1 64.1%
O=c1cc(-c2ccccc2)[nH]c2cc(F)ccc12 73.5%
CSc1nc(N(C)NC(=O)c2cccc(C)c2)c2ccccc2n1 83.5%
Cc1ccc(-c2cn3cc(C)ccc3n2)cc1 81%
